Results: the supplement of paper PMC3334620
The full ranking holds about 33,000 sequences; the median of “E-score (-0.5 to 0.5)” is about -0.0034, and the highest 2% start at about 0.25. The entries come from a sample that favours the highest values as a whole.

What follows are sequences tested against T1, Yap3 (UniProt P38749) (assay: PBM E-score (8-mer binding enrichment) (E-score (-0.5 to 0.5)); higher = stronger / more preferred TF binding). Details: protein concentration: 100 nM; construct: GST-full length.
T1 sequence: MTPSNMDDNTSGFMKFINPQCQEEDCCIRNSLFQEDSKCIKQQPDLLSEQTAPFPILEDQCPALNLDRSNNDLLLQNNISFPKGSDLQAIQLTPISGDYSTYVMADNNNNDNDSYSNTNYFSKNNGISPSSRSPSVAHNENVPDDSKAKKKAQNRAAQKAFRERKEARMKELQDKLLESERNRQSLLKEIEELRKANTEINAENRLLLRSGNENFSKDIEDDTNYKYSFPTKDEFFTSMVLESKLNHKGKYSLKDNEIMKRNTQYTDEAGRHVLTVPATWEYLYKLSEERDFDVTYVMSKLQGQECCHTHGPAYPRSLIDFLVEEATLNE
Experimental: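 Universal 'all 10-mer' protein binding microarrays (Agilent AMADID 015681) probed with GST-tagged S. cerevisiae TFs (full-length or DBD) made by in vitro transcription/translation (PURExpress), about 100-200 nM. Bound TF was detected with fluorescent anti-GST. Each ungapped 8-mer (which stands for itself and its reverse complement) is scored by the PBM enrichment score (E-score), a modified Wilcoxon-Mann-Whitney statistic from -0.5 to +0.5, computed with the Universal PBM Analysis Suite. Scale: above 0.35 generally sequence-specific binding.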

Sequence | PBM E-score
AATACACA | 0.131
GAAATTCC | 0.0452
ACGAAGAA | 0.282
AATAAAAT | 0.239
ACACCAGG | -0.237
TCTGCTAA | 0.0116
GCCTAACC | -0.151
AAAATCAA | 0.19
CTTTAATA | 0.285
AAAAACTC | 0.072
CAGACAAA | 0.126
AATCCTGC | 0.0275
GGATAAAA | 0.194
AAAAATAA | 0.25
GACAAGTA | -0.00588
ATTCACAG | 0.0188
TAATATGA | 0.297
ATCCTATA | 0.26
AATCAACG | 0.109
TGTAGTAA | 0.128
AAGTAACC | 0.0184
CATCCTAG | -0.0476
ACAACCAG | 0.0808
CATCTACC | 0.145
ATTAGTTG | 0.192

Sequence | PBM E-score
AGTTCTAA | -0.0287
AAATTCGC | 0.129
AGCTGGAA | -0.178
GATAGTAA | 0.11
GATCAGAC | -0.0877
GGAGCGCA | -0.261
GATAAAAA | 0.192
AAGAAATT | 0.199
AACTCAAA | 0.187
AATAGATC | 0.08
AAATGTGC | 0.197
CCCATTAA | -0.108
CTTTTGCA | 0.227
GTACAGGA | 0.0424
AATAGCCG | 0.0258
AATTAGGG | -0.107
ATAATGGA | 0.188
AAACGGAC | -0.155
ACCGCAAA | 0.109
GTGACTGA | 0.167
GATTACCA | 0.153
TTCTAAAA | 0.0712
ATATCATG | 0.101
GGCCCACA | -0.119
ACACTAAA | 0.261

Sequence | PBM E-score
CGTCGCTA | 0.11
ATTACTCC | 0.143
AATGTTGC | 0.0681
AGAGCTCC | -0.275
CATCGCGA | 0.112
AACAATAC | 0.0469
GCCTATGA | -0.134
TCGCGTAA | 0.302
AGTAAATC | 0.159
GATGAGAA | 0.0962
ACCAATTA | 0.274
CTCTCGGA | 0.00281
CATTATTC | 0.185
ATTAGATG | 0.261
AATTTTAT | 0.266
AATAGATA | 0.267
AGGCTATC | -0.203
AGATATTA | 0.162
AAGATAAC | 0.111
ATTACAGA | 0.11
AATGATAC | 0.264
AAACCCTT | 0.0938
CTTATTAA | 0.339
TTAGTCAA | 0.27
GAATTAGA | 0.136

Sequence | PBM E-score
AAACTAAA | 0.261
AATATCTA | 0.0725
GCCGAATA | 0.115
GTAGCCGA | -0.114
CTCTCTAC | 0.111
GAGAGCGA | -0.166
ACATAATG | 0.211
CCGCCTAA | -0.155
AAACTAAT | 0.272
AATAATAG | 0.2
AATGATTC | 0.115
ACTAATCT | 0.00634
ATTATTAC | 0.269
TTAAAGAA | 0.19
TAATAAGA | 0.136
AATAATAC | 0.296
CTCTGCAC | -0.173
CTATATAG | 0.121
ATGAATGA | 0.106
GCTAATCA | 0.164
ACCTCTCC | -0.165
CCTATTGA | 0.0457
TGAAAGAA | 0.297
GTAATCTA | 0.319
CGACTCCG | -0.24

Sequence | PBM E-score
AAGTGGGT | 0.0584
CCATGAGG | -0.0244
CAATTATC | 0.273
ATTTATTA | 0.277
ATTATTCA | 0.277
CACGAAAA | 0.176
ATTATGTG | 0.291
ATTTATTG | 0.0964
AGAATCGA | 0.0567
ACTGTAAA | 0.257
CTATCTCA | -0.0511
AAACATAT | 0.305
AACGAGGA | 0.0742
ATAAATAG | 0.195
GTAGTTAA | 0.142
TTATTAAA | 0.34
GAACTGTA | 0.208
ACTTCCGG | 0.0969
CTATATCA | 0.264
CCTAATGA | 0.128
AATGCAAA | 0.262
TAGAGGCA | -0.0959
CAAGACAA | 0.0625
AATCGAAC | 0.107
ACTCCAAT | 0.0453

Sequence | PBM E-score
ATAATATC | 0.194
ATATATAA | 0.295
GTCATTAA | 0.3
AGAGAAAT | 0.142
ACATTTCG | 0.0557
GAACGGTA | 0.083
ATCTAAGG | 0.0735
AGAGCCAG | -0.175
GATAATAC | 0.182
AACATTAC | 0.149
GCGGTAGA | 0.00783
GCACTTAC | 0.0227
ATTTATAG | 0.206
CTTTATTA | 0.199
CACAACTA | 0.262
CAGCTGCC | -0.0739
CCAACAGC | 0.0293
ACGGAAAG | 0.144
ATCGACTA | 0.0167
TATAATAA | 0.287
AAGCTGAG | 0.0158
CCCATTGA | -0.0177
CTTAATAC | 0.0534
AACGTAAA | 0.2
AAAAAACG | 0.315

Sequence | PBM E-score
TATAATCA | 0.265
AACAATAA | 0.179
GGAACGAC | -0.133
TCATTAAA | 0.258
CCTTTGGA | -0.218
CAATTAGC | 0.085
AATTACAA | 0.151
CTTGAGCA | -0.119
GTGATTTA | 0.261
ATTTGTAG | 0.117
CTACATTA | 0.11
ACAATTAT | 0.248
GTGTAAGA | -0.0287
AGGTCGAT | 0.167
CAGCGAAG | -0.16
CAATTCCA | -0.102
CCTATTAA | 0.0368
AGCAAACT | 0.158
GCATAATA | 0.283
CCCCACTA | -0.135
CCTAGACC | -0.146
ACATTACA | 0.131
ATTGGCTC | 0.0983
